Assay results taken from the supplement of paper PMC8728848.
Many of the other results were omitted from the sample, so the strongest signals are more common in it than they were.

Legend:
Experiment in all cases: glycan array binding signal (z-score within array); higher = stronger binding
Details in all cases: glycan notation: IUPAC condensed, linker removed
[1] = target: Fuc(a1-2)Gal(b1-3)GalNAc(b1-3)Gal
How it was run: (§1)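 Glycan array data were curated from 3228 arrays in the Consortium for Functional Glycomics database and kept only where the protein sequence was available. Glycan names were converted to IUPAC-condensed notation, and columns mapping to the same glycan were averaged. The binding signal is a within-array Z-score, averaged across arrays of the same protein sequence at different concentrations or buffers and across linkers. Negative Z-scores can be read as non-binding.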

[2] = target: Fuc(a1-2)Gal(b1-3)GlcNAc6S
How it was run: as §1

[3] = target: Fuc(a1-2)Gal3S(b1-4)GlcNAc
How it was run: as §1

[4] = target: Fuc(a1-2)[Gal(a1-3)]Gal(b1-3)GalNAc(b1-3)Gal(a1-4)Gal(b1-4)Glc
How it was run: as §1

[5] = target: Fuc(a1-2)[Gal(a1-3)]Gal(b1-3)GlcNAc(b1-6)GalNAc
How it was run: as §1

[6] = target: Fuc(a1-2)[Gal(a1-3)]Gal(b1-4)GlcNAc(b1-2)Man(a1-3)[Fuc(a1-2)[Gal(a1-3)]Gal(b1-4)GlcNAc(b1-2)Man(a1-6)]Man(b1-4)GlcNAc(b1-4)GlcNAc
How it was run: as §1

[7] = target: Fuc(a1-2)[Gal(a1-3)]Gal(b1-4)GlcNAc(b1-3)GalNAc
How it was run: as §1

[8] = target: Fuc(a1-2)[Gal(a1-3)]Gal(b1-4)GlcNAc(b1-3)[Fuc(a1-2)[Gal(a1-3)]Gal(b1-4)GlcNAc(b1-6)]GalNAc
How it was run: as §1

[9] = target: Fuc(a1-2)[Gal(a1-3)]Gal(b1-4)GlcNAc(b1-6)GalNAc
How it was run: as §1

[10] = target: Fuc(a1-2)[Gal(a1-3)]Gal(b1-4)[Fuc(a1-3)]Glc
How it was run: as §1

[11] = target: Fuc(a1-3)[Gal(b1-4)]GlcNAc
How it was run: as §1

[12] = target: Fuc(a1-3)[Gal(b1-4)]GlcNAc(b1-2)Man
How it was run: as §1

[13] = target: Fuc(a1-3)[Gal(b1-4)]GlcNAc(b1-6)[Gal(b1-3)GlcNAc(b1-3)]Gal(b1-4)Glc
How it was run: as §1

Fuc(a1-4)GlcNAc = target: Fuc(a1-4)GlcNAc
How it was run: as §1

[14] = target: Gal(b1-3)GalNAc(b1-3)Gal(a1-4)Gal(b1-4)Glc
How it was run: as §1

[15] = target: Gal(b1-3)GlcNAc(b1-3)GalNAc
How it was run: as §1

[16] = target: Gal(b1-3)[GlcNAc(b1-6)]GalNAc
How it was run: as §1

[17] = target: Gal(b1-3)[Neu5Ac(b2-6)]GalNAc
How it was run: as §1

[18] = target: Gal(b1-4)GlcNAc(b1-3)Gal(b1-4)GlcNAc(b1-2)[Gal(b1-4)GlcNAc(b1-3)Gal(b1-4)GlcNAc(b1-6)]Man(a1-6)[Gal(b1-4)GlcNAc(b1-3)Gal(b1-4)GlcNAc(b1-2)Man(a1-3)]Man(b1-4)GlcNAc(b1-4)GlcNAc
How it was run: as §1

[19] = target: Gal(b1-4)GlcNAc(b1-3)GalNAc
How it was run: as §1

[20] = target: Gal(b1-4)GlcNAc(b1-3)[Gal(b1-4)GlcNAc(b1-6)]Gal(b1-4)GlcNAc
How it was run: as §1

[21] = target: Gal(b1-4)GlcNAc(b1-3)[GlcNAc(b1-6)]Gal(b1-4)GlcNAc
How it was run: as §1

[22] = target: Gal(b1-4)GlcNAc(b1-6)[Gal(b1-4)GlcNAc(b1-3)]GalNAc
How it was run: as §1

Gal(b1-6)Gal = target: Gal(b1-6)Gal
How it was run: as §1

[23] = target: Gal3S(b1-4)[Fuc(a1-3)]GlcNAc6S
How it was run: as §1

Gal3S4S(b1-4)GlcNAc = target: Gal3S4S(b1-4)GlcNAc
How it was run: as §1

Gal3S6S(b1-4)GlcNAc6S = target: Gal3S6S(b1-4)GlcNAc6S
How it was run: as §1

Gal6S(b1-4)Glc6S = target: Gal6S(b1-4)Glc6S
How it was run: as §1

GlcA(b1-3)GlcNAc = target: GlcA(b1-3)GlcNAc
How it was run: as §1

[24] = target: GlcNAc(a1-3)Gal(b1-4)GlcNAc
How it was run: as §1

[25] = target: GlcNAc(a1-4)Gal(b1-4)GalNAc
How it was run: as §1

[26] = target: GlcNAc(b1-2)[GlcNAc(b1-4)]Man(a1-3)[GlcNAc(b1-4)][GlcNAc(b1-2)[GlcNAc(b1-6)]Man(a1-6)]Man(b1-4)GlcNAc(b1-4)[Fuc(a1-6)]GlcNAc
How it was run: as §1

[27] = target: GlcNAc(b1-3)Gal(b1-4)GlcNAc
How it was run: as §1

[28] = target: GlcNAc(b1-3)Gal(b1-4)GlcNAc(b1-3)Gal(b1-4)GlcNAc(b1-3)Gal(b1-4)GlcNAc(b1-3)Gal(b1-4)GlcNAc(b1-2)[GlcNAc(b1-3)Gal(b1-4)GlcNAc(b1-3)Gal(b1-4)GlcNAc(b1-3)Gal(b1-4)GlcNAc(b1-3)Gal(b1-4)GlcNAc(b1-6)]Man(a1-6)[GlcNAc(b1-3)Gal(b1-4)GlcNAc(b1-3)Gal(b1-4)GlcNAc(b1-3)Gal(b1-4)GlcNAc(b1-3)Gal(b1-4)GlcNAc(b1-2)Man(a1-3)]Man(b1-4)GlcNAc(b1-4)[Fuc(a1-6)]GlcNAc
How it was run: as §1

GlcNAc(b1-3)Man = target: GlcNAc(b1-3)Man
How it was run: as §1

GlcNAc(b1-4)GlcNAc = target: GlcNAc(b1-4)GlcNAc
How it was run: as §1

GlcNAc(b1-6)GalNAc = target: GlcNAc(b1-6)GalNAc
How it was run: as §1

[29] = target: Man(a1-2)Man(a1-2)Man(a1-3)Man
How it was run: as §1

[30] = target: Neu5Ac(a2-3)Gal(b1-3)GalNAc(b1-4)[Neu5Ac(a2-3)]Gal(b1-4)Glc
How it was run: as §1

Neu5Ac(a2-3)Gal(b1-4)Glc = target: Neu5Ac(a2-3)Gal(b1-4)Glc
How it was run: as §1

[31] = target: Neu5Ac(a2-3)Gal(b1-4)GlcNAc(b1-3)Gal(b1-4)GlcNAc(b1-3)[Neu5Ac(a2-3)Gal(b1-4)GlcNAc(b1-3)Gal(b1-4)GlcNAc(b1-6)]GalNAc
How it was run: as §1

[32] = target: Neu5Ac(a2-3)[Neu5Ac(a2-6)]GalNAc
How it was run: as §1

Neu5Ac(a2-6)Gal = target: Neu5Ac(a2-6)Gal
How it was run: as §1

[33] = target: Neu5Ac(a2-6)Gal(b1-4)GlcNAc(b1-2)Man(a1-3)[Neu5Ac(a2-6)Gal(b1-4)GlcNAc(b1-2)Man(a1-6)]Man(b1-4)GlcNAc(b1-4)GlcNAc
How it was run: as §1

[34] = target: Neu5Ac(a2-6)Gal(b1-4)GlcNAc(b1-3)Gal(b1-4)GlcNAc(b1-3)[Neu5Ac(a2-6)Gal(b1-4)GlcNAc(b1-3)Gal(b1-4)GlcNAc(b1-6)]GalNAc
How it was run: as §1

[35] = target: Neu5Ac(a2-6)Gal(b1-4)GlcNAc(b1-6)[Gal(b1-3)GlcNAc(b1-3)]Gal(b1-4)Glc
How it was run: as §1

[36] = target: Neu5Ac(a2-6)Gal(b1-4)GlcNAc6S
How it was run: as §1

Neu5Ac(a2-8)Neu5Ac = target: Neu5Ac(a2-8)Neu5Ac
How it was run: as §1

[37] = target: Neu5Ac(a2-8)Neu5Ac(a2-3)Gal(b1-3)GalNAc(b1-4)[Neu5Ac(a2-3)]Gal(b1-4)Glc
How it was run: as §1

Neu5Gc(a2-3)Gal(b1-4)Glc = target: Neu5Gc(a2-3)Gal(b1-4)Glc
How it was run: as §1

[38] = target: Neu5Gc(a2-3)Gal(b1-4)GlcNAc
How it was run: as §1

[39] = target: Neu5Gc(a2-6)Gal(b1-4)GlcNAc
How it was run: as §1

B1: PNGase F (Flavobacterium meningosepticum) (protein)
chain: GIPAPADNTVNIKTFDKVKNAFGDGLSQSAEGTFTFPADVTAVKTIKMFIKNECPNKTCDEWDRYANVYVKNKTTGEWYEIGRFITPYWVGTEKLPRGLEIDVTDFKSLLSGNTELKIYTETWLAKGREYSVDFDIVYGTPDYKYSAVVPVVQYNKSSIDGVPYGKAHTLALKKNIQLPTNTEKAYLRTTISGWGHAKPYDAGSRGCAEWCFRTHTIAINNSNTFQHQLGALGCSANPINNQSPGNWTPDRAGWCPGMAVPTRIDVLNNSLIGSTFSYEYKFQNWTNNGTNGDAFYAISSFVIAKSNTPISAPVVTNLDPHHHHHH
glycan array binding signal (z-score) [1]: 1.61
glycan array binding signal (z-score) [2]: -0.123
glycan array binding signal (z-score) [3]: -0.157
glycan array binding signal (z-score) [4]: 0.033
glycan array binding signal (z-score) [5]: -0.032
glycan array binding signal (z-score) [6]: -0.273
glycan array binding signal (z-score) [7]: -0.226
glycan array binding signal (z-score) [8]: 1.46
glycan array binding signal (z-score) [9]: 0.476
glycan array binding signal (z-score) [10]: -0.16
glycan array binding signal (z-score) [11]: 0.02
glycan array binding signal (z-score) [12]: 0.163
glycan array binding signal (z-score) [13]: -0.308
glycan array binding signal (z-score) (Fuc(a1-4)GlcNAc): 2.72
glycan array binding signal (z-score) [14]: 0.036
glycan array binding signal (z-score) [15]: -0.268
glycan array binding signal (z-score) [16]: -0.166
glycan array binding signal (z-score) [17]: -0.337
glycan array binding signal (z-score) [18]: 1.63
glycan array binding signal (z-score) [19]: -0.281
glycan array binding signal (z-score) [20]: -0.219
glycan array binding signal (z-score) [21]: 1.78
glycan array binding signal (z-score) [22]: -0.289
glycan array binding signal (z-score) (Gal(b1-6)Gal): 0.208
glycan array binding signal (z-score) [23]: 0.165
glycan array binding signal (z-score) (Gal3S4S(b1-4)GlcNAc): -0.092
glycan array binding signal (z-score) (Gal3S6S(b1-4)GlcNAc6S): -0.035
glycan array binding signal (z-score) (Gal6S(b1-4)Glc6S): -0.41
glycan array binding signal (z-score) (GlcA(b1-3)GlcNAc): -0.118
glycan array binding signal (z-score) [24]: -0.344
glycan array binding signal (z-score) [25]: 1.26
glycan array binding signal (z-score) [26]: -0.395
glycan array binding signal (z-score) [27]: -0.264
glycan array binding signal (z-score) [28]: -0.3
glycan array binding signal (z-score) (GlcNAc(b1-3)Man): 3.03
glycan array binding signal (z-score) (GlcNAc(b1-4)GlcNAc): 10.4
glycan array binding signal (z-score) (GlcNAc(b1-6)GalNAc): -0.018
glycan array binding signal (z-score) [29]: 1.49
glycan array binding signal (z-score) [30]: -0.289
glycan array binding signal (z-score) (Neu5Ac(a2-3)Gal(b1-4)Glc): 2.16
glycan array binding signal (z-score) [31]: -0.043
glycan array binding signal (z-score) [32]: 0.36
glycan array binding signal (z-score) (Neu5Ac(a2-6)Gal): -0.129
glycan array binding signal (z-score) [33]: -0.391
glycan array binding signal (z-score) [34]: -0.278
glycan array binding signal (z-score) [35]: -0.207
glycan array binding signal (z-score) [36]: -0.286
glycan array binding signal (z-score) (Neu5Ac(a2-8)Neu5Ac): -0.021
glycan array binding signal (z-score) [37]: -0.328
glycan array binding signal (z-score) (Neu5Gc(a2-3)Gal(b1-4)Glc): 0.187
glycan array binding signal (z-score) [38]: 2.36
glycan array binding signal (z-score) [39]: -0.046
